# Experimental data reported in PubChem BioAssay (NCI).
# Compounds without any hit were thinned out: in the full panel of roughly 79,000, 15% have a hit. Values without a mark were called inactive. Calls of active or inactive are those of the source. Rule as the data show it: active = growth inhibition above about 70%; inactive = the rest.
# Experiment: NCI Yeast Anticancer Drug Screen. Data for the mlh1 rad18 strain (AID 175)
# Conditions: S. cerevisiae mlh1 rad18 strain growth inhibition; at 50.0 µM; hits give high values
# How it was run: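 Inhibition values reflect reduced growth of mutant yeast versus vehicle-treated controls following compound exposure; the mutations affect DNA damage repair.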
row,Structure (SMILES),growth inhibition
1,O=S(Cc1cc2c(cc1Br)OCO2)c1ccccc1 (stereo not given),-29.1%
2,CC1(C)C2CCC(C2)C1/C=C1/SC(=S)NC1=O (stereo not given),2.85%
3,Cc1cccc(NC(=O)CCl)c1C,-3.7%
4,CN1C(=O)C(=O)N(C)C(=O)C1=O,9.6%
5,Cc1cccc(C)c1NC(=S)NC1CC(C)CC(C)(C)C1 (stereo not given),50.3%
6,COC(=O)C(C)n1c(C)csc1=S (stereo not given),-0.55%
7,COc1ccc2nc(Cl)sc2c1,13.6%
8,CC(=O)NC(NC(C)=O)c1ccccc1,-20.5%
9,CCOc1ccc(NC(=O)C(=O)C(/C(=N/N)C(=O)OC)c2nc3ccc([N+](=O)[O-])cc3[nH]c2=O)cc1 (stereo not given),21.9%
10,Cc1ccc(O)c(Cc2cc(C)cc(Cc3cc(C)ccc3O)c2O)c1,42.4%
11,CCC(=O)Oc1ccc(C(OC(=O)CC)OC(=O)CC)cc1OC,8.05%
12,Cc1ccc(C(C(=O)O)C(Cl)(Cl)Cl)cc1 (stereo not given),4.65%
13,C[N+](C)(CC(=O)Nc1cc(C(F)(F)F)cc(C(F)(F)F)c1)CC(=O)Nc1ccc(Cl)c(C(F)(F)F)c1,99.5% (active)
14,CC(=O)OC1C=CCC2C(=O)C3=C(C(=O)c4ccccc4C3=O)C(=O)C12 (stereo not given),33.2%
15,CC(C)C(=O)c1ccccc1Cl,-8%
16,c1ccc(CCN=C2c3ccccc3-n3cccc32)nc1,16.4%
17,CC(NC(=O)NCCCl)C1CC1 (stereo not given),-0.8%
18,CCCC[n+]1cc(C(N)=O)cc2ccccc21,9.45%
19,NC(N)=Nc1ccc(Sc2ccc(N=C(N)N)cc2)cc1,-26.5%
20,NC(=O)c1cc(OCc2ccccc2)nc2nc(Cl)nc(N)c12,5.05%

row,Structure (SMILES),growth inhibition
1,CN(C)C(=S)Oc1cc(Cl)c(Cl)cc1Cl,96% (active)
2,CC1=NN2C(=O)C(c3ccccc3)SC2=NC(C)(C)C1 (stereo not given),-7.25%
3,O=C(O)c1ccc(F)cc1F,2.85%
4,CC(=O)Nc1ccc(S(=O)(=O)Nc2ccc([N+](=O)[O-])cc2)cc1,-36%
5,COc1cc(/C=N/N=C(\N)NO)cc(OC)c1OC,4.55%
6,O=C(NO)c1ccc([N+](=O)[O-])cc1,22.2%
7,O=C(Oc1cccc2ccccc12)c1cccnc1,31.3%
8,CCCCCCCSCC(O)COC(c1ccccc1)(c1ccccc1)c1ccccc1 (stereo not given),-20.6%
9,COc1ccc(NC(=O)C(=O)C2CNC(=O)NC2=O)c(OC)c1 (stereo not given),-17.3%
10,N#Cc1cccc(CC(O)(c2ccccc2)c2ccccc2)c1,18.4%
11,CN(Cc1ccccc1)C(=O)Nc1ccc(F)c([N+](=O)[O-])c1,16.2%
12,CCCCCCCCCCCCCCCCCC(=O)OC(C(O)C=O)C(O)C(O)CO (stereo not given),45.8%
13,CCOC(=O)N1C2C=C(C)C(ON2C(=O)c2ccccc2)C2C(C)C(=O)N21 (stereo not given),-13.4%
14,Cc1ccc(-c2cs/c(=N\N=C3/CSC(=O)N3Cc3ccccc3)n2-c2ccccc2)cc1,40.4%
15,CCc1ccc(CC)c(OC)c1,18.7%
16,O=C(O)CSc1n[nH]c(-c2ccccc2)n1,-9.35%
17,Nc1cccc(OCc2nc(N)nc(N)c2-c2ccc(Cl)cc2)c1,-20.9%
18,CC(=O)C(=C(c1ccccc1)c1ccccc1)c1ccccc1,7.6%
19,O=C(O)C1=C(C(=O)O)C2CCCC3C4CCCCC4N(N1)C23 (stereo not given),22.9%
20,Nc1ccccc1C(=O)Nc1ccccn1,-6.25%
